D2 ag-1 = agonists of human D2 dopamine receptor; HEK293 T-REx D2 cells, calcium flux agonist mode; activation, % at 2 µM; 340,000 tested, 0.53% active; AID 485358;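 active = activation over 3 SD above normal in the single-dose calcium agonist read, cut at about 30% in these data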; also: 0% is about no effect
Target sequence (P14416 whole entry, looked up): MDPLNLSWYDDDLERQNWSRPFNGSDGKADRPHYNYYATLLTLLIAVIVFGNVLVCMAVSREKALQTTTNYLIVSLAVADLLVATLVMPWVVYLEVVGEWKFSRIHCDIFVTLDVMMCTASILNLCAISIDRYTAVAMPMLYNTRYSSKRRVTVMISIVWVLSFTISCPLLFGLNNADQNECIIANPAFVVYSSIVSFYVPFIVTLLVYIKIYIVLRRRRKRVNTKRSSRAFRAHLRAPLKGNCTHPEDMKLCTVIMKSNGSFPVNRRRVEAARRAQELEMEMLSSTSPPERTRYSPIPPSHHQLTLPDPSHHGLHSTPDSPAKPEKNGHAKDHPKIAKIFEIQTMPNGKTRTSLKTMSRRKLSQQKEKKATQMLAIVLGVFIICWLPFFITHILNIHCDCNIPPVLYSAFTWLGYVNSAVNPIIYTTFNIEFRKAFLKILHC
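Agonism scored from kinetic calcium signal (1 read/sec, 180 s) following compound pin transfer, after a 10 s baseline. Cells: HEK293 Trex line expressing inducible D2 receptor coupled to calcium, dye-loaded after overnight culture at 30 C.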
D2 PAM-1 = D2 dopamine receptor (human) potentiation. 340,000 tested, 0.34% active. P14416. potentiation, % at 10 µM. HEK293 T-REx D2, calcium flux, EC20 dopamine potentiation;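 active = potentiation over 3 SD above the plate norm, cut at about 30% in these data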; also: 0% is about no effect
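Using a no-wash calcium dye in inducible, force-coupled HEK293 Trex cells expressing D2, we tracked fluorescence each second for 180 s after compound, then for 180 s after EC20 dopamine to detect augmented signalling.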
D2 ag-2 = activates the human D2 dopamine receptor; P14416; DiscoveRx PathHunter D2 beta-arrestin, luminescence, 90 min; 100% = 57 uM dopamine signal; activation, % (concentration not given with the values); 360,000 tested, 0.084% active; in the data active = activation above about 40%
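DiscoveRx PathHunter D2 beta-arrestin cells (2,100/well) attached overnight, then compound-stimulated 90 min at 37 C in HBSS/10 mM HEPES/0.1% Tween-20 buffer; beta-galactosidase complementation read by luminescence after 1 h at ambient temperature. Dopamine 57 uM final (EC100) as control.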
D2 PAM-2 = human D2 receptor positive allosteric modulation; DiscoveRx D2 beta-arrestin cells, luminescence, 90 min; 100% = 57 uM dopamine signal; potentiation, % (no concentration beside the values); 360,000 tested, 0.23% active; in the data active = potentiation above about 50%
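D2 cells co-treated with compound plus 50 nM dopamine (EC20) for 90 min at 37 deg C to detect potentiation. Beta-arrestin recruitment was read as enzyme-fragment luminescence after 1 h at ambient temperature. Full response was set by 57 uM dopamine.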
D2 antag = D2 dopamine receptor (human) antagonism; P14416; HEK293 TREx D2 cells, calcium flux, dopamine EC80; inhibition, % at 10 µM; 340,000 tested, 2% active; AID 485344; in the data active = inhibition above about 30%; inactive = below that, where a call was filed; also: 0% is about no effect
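Measurement of antagonist activity uses fluorescent calcium dye in inducible HEK293 T-REx D2 cells: 10 s baseline, compound addition with 180 s read, EC80 dopamine addition with a further 180 s read.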
An asterisk follows results filed as active; · = no result shown. Most compounds without a hit are left out; they make up all but 2.4% or so of the library.

SMILES	D2 ag-1	D2 PAM-1	D2 ag-2	D2 PAM-2	D2 antag
O=C(NNC(=O)c1ccncc1)Nc1cccc(C(F)(F)F)c1	0	-3	-1	-3	3
CCc1cc2c(N[C@@H](Cc3c[nH]c4ccccc34)C(=O)O)ncnc2s1	0	8	-2	2	21
O=c1cc(N2CCCCC2)c(-c2ccccc2)nn1Cc1c(Cl)cccc1Cl	0	16	-4	-10	32*
CCc1ccc(NC(=O)NNC(=O)CCc2ccccc2)cc1	0	6	-2	5	-5
Cc1oc2ncn(CC(C)C)c(=O)c2c1C(=O)N(CCN(C)C)Cc1ccccc1	0	·	·	·	·
CC1=C(C(N)=O)C(c2cccc(Br)c2)n2nc(SCc3ccccc3Cl)nc2N1 (stereo not given)	1	5	·	·	·
COc1ccccc1N1CCN(Cc2cc(=O)n3ccsc3n2)CC1	0	41*	-1	-49	-3
CCCCN(C)S(=O)(=O)c1ccc(C(=O)Nc2ccc(-c3nc4ccc(C)cc4s3)cc2)cc1	1	-10	·	·	·
CN(c1ccccc1)S(=O)(=O)c1cccc(NC(=O)CC(C)(C)C)c1	-1	4	0	-9	-6
N#Cc1cc(C(=O)c2cc(F)ccc2O)cn(-c2nccs2)c1=O	116*	2	0	-4	34*
CCOC(=O)c1c(SCC(=O)Nc2nc3ccccc3s2)nc(=O)[nH]c1C	1	0	·	·	·
COc1cccc(-n2sc3c(c2=S)-c2cc(OC)ccc2NC3(C)C)c1	0	6	-1	2	-7
Cn1nccc1C(=O)NC1CCN(Cc2ccccc2)CC1	0	-19	3	-25	55*
O=C(COc1ccccc1Cl)Nc1ccc(C(=O)O)cc1NC(=O)COc1ccccc1Cl	0	7	-7	1	4
COc1ccc2ccc3c(c2c1)N=CC1(O3)N(C)c2ccccc2C1(C)C (stereo not given)	1	9	13	71*	2
O=C(C1CCCCC1)N(Cc1ccccc1)c1ccccn1	0	-2	2	-8	-18
COc1ccc(F)cc1S(=O)(=O)NC1CC(C)(C)NC(C)(C)C1	0	35*	-2	0	-14
CCOc1ccc(NC(=O)CN2CCN(c3ccc(F)cc3)CC2)cc1S(=O)(=O)N1CCCC1	·	·	-3	-45	·
CCOC(=O)c1sc(N/N=C/c2cc(Br)c(O)c(OC)c2)nc1C	-1	13	41*	51*	-12
C[C@@H]1NC(=O)[C@H](CCCN=C(N)N)NC(=O)c2cc([N+](=O)[O-])cc(I)c2OCC[C@@H](C(N)=O)NC1=O	-1	0	·	·	32*
Cc1cccc(OC(=O)CSc2nnc(CNC(=O)c3ccccc3)o2)c1C	1	-2	·	·	·
O=S(=O)(Nc1ccc(C(O)(C(F)(F)F)C(F)(F)F)cc1)c1cccc2cccnc12	·	·	-3	-7	·
Cc1ccc(-c2cn(-c3ccccc3)c(SCC(N)=O)n2)cc1C	-1	-7	-3	6	10
Nc1nc2c(ncn2[C@@H]2O[C@H](CNCC3=Cc4cc(O)ccc4OC3)[C@@H](O)[C@H]2O)c(=O)[nH]1	·	·	-2	-8	·
COc1ccc(CN2CCC(Cc3ccccc3)CC2)cc1OC	0	-17	-6	-28	19
SMILES	D2 ag-1	D2 PAM-1	D2 ag-2	D2 PAM-2	D2 antag
Cc1ccccc1OCc1nc2ccc(S(=O)(=O)N3CCOCC3)cc2[nH]1	0	0	-5	0	10
COC(=O)c1cccc(-n2cnnn2)c1	0	-3	-4	-14	-7
COc1ccc(CNC(=O)c2cc3cccc4c3n2CC(C)S4)cc1 (stereo not given)	-1	-7	·	·	·
Cc1ccc(C2C(C(=O)c3cccs3)=C(O)C(=O)N2c2nnc(C)s2)cc1 (stereo not given)	40*	10	-2	1	5
Cc1cc(C)c(NC(=O)CN2C(=O)NC(CCc3ccccc3)C2=O)c(C)c1 (stereo not given)	1	-8	-3	-3	32*
CC(=O)Nc1ccc(N=Cc2c(O)c(C(=O)Nc3ccccc3)cc3ccccc23)cc1	65*	-19	9	1	19
CC(NC(=O)c1ccco1)C(=O)N1CCN(c2ccccc2)CC1 (stereo not given)	1	-11	1	9	-4
Cn1c2ccccc2c2c(C(=O)NCCCN3CCCC3=O)cn(C3CCCCC3)c(=O)c21	1	32*	-4	-38	10
Cc1ccc(C(=O)c2cnc3ccccc3c2-c2ccccc2)cc1	2	31*	-4	-7	-4
CC1=C(C(N)=O)C(c2cccc(C)c2)n2nc(-c3ccc(Cl)cc3)nc2N1 (stereo not given)	1	-10	·	·	·
O=C(NCc1ccc2c(c1)OCO2)C(=O)NCC1CCCO1 (stereo not given)	0	4	-3	-7	10
